# In the supplement of paper PMC8728848:
# This is one part of a sample in which the strongest signals are shown more often than they occur.
# B1: Actd5 (Actinidia), P84527 (protein)
# chain: ISSCNGPCRDLNDCDGQLICIKGKCNDDPQVGTHICRGTTHSHQPGGCKPSGTLTCRGKSYPTYDCSPPVTSSTPAKLTNNDFSEGGDDGGPSECDESYHNNNERIVALSTGWYNGGSRCGKMIRITASNGKSVSAKVVDECDSRHGCDKEHAGQPPCRNNIVDGSNAVWSALGLDKNVGVVDITWSMA
# Tests used:
# Assay in all cases: glycan array binding signal (z-score within array); higher = stronger binding
# Conditions in all cases: glycan notation: IUPAC condensed, linker removed
# [1] = biological target: Fuc(a1-2)Gal(b1-4)Glc
# In short: (§1)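 The binding signal is a Z-score computed within each array and averaged over linkers. Arrays of the same protein sequence at different concentrations or buffers were also averaged together. Data originate from 3228 arrays in the Consortium for Functional Glycomics database, kept only where the protein sequence was available.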
# [2] = biological target: Fuc(a1-2)[GalNAc(a1-3)]Gal(b1-3)GalNAc(b1-3)Gal(a1-4)Gal(b1-4)Glc
# In short: as §1
# [3] = biological target: Fuc(a1-2)[GalNAc(a1-3)]Gal(b1-3)GlcNAc(b1-2)Man(a1-3)[Fuc(a1-2)[GalNAc(a1-3)]Gal(b1-3)GlcNAc(b1-2)Man(a1-6)]Man(b1-4)GlcNAc(b1-4)GlcNAc
# In short: as §1
# [4] = biological target: Fuc(a1-2)[GalNAc(a1-3)]Gal(b1-3)GlcNAc(b1-2)Man(a1-3)[Fuc(a1-2)[GalNAc(a1-3)]Gal(b1-3)GlcNAc(b1-2)Man(a1-6)]Man(b1-4)GlcNAc(b1-4)[Fuc(a1-6)]GlcNAc
# In short: as §1
# [5] = biological target: Fuc(a1-2)[GalNAc(a1-3)]Gal(b1-4)GlcNAc(b1-6)GalNAc
# In short: as §1
# [6] = biological target: Fuc(a1-3)GlcNAc
# In short: as §1
# [7] = biological target: Fuc(a1-3)[Gal(b1-4)]GlcNAc(b1-3)Gal(b1-4)[Fuc(a1-3)]GlcNAc(b1-3)Gal(b1-4)[Fuc(a1-3)]GlcNAc
# In short: as §1
# [8] = biological target: Fuc(a1-3)[Gal(b1-4)]GlcNAc6S
# In short: as §1
# [9] = biological target: Fuc(a1-3)[GalNAc(b1-4)]GlcNAc6S
# In short: as §1
# [10] = biological target: Gal(a1-3)Gal
# In short: as §1
# [11] = biological target: Gal(a1-3)Gal(b1-4)GlcNAc
# In short: as §1
# [12] = biological target: Gal(a1-3)Gal(b1-4)[Fuc(a1-3)]GlcNAc(b1-2)Man(a1-3)[Gal(a1-3)Gal(b1-4)[Fuc(a1-3)]GlcNAc(b1-2)Man(a1-6)]Man(b1-4)GlcNAc(b1-4)GlcNAc
# In short: as §1
# [13] = biological target: Gal(b1-3)GalNAc(a1-3)[Fuc(a1-2)]Gal(b1-4)Glc
# In short: as §1
# [14] = biological target: Gal(b1-3)GlcNAc(b1-6)GalNAc
# In short: as §1
# [15] = biological target: Gal(b1-3)[GlcNAc(b1-6)]GalNAc
# In short: as §1
# [16] = biological target: Gal(b1-3)[Neu5Ac(a2-6)]GalNAc
# In short: as §1
# [17] = biological target: Gal(b1-4)GlcNAc(a1-6)Gal(b1-4)GlcNAc
# In short: as §1
# [18] = biological target: Gal(b1-4)GlcNAc(b1-2)[Gal(b1-4)GlcNAc(b1-4)]Man(a1-3)[Gal(b1-4)GlcNAc(b1-2)Man(a1-6)]Man(b1-4)GlcNAc(b1-4)GlcNAc
# In short: as §1
# [19] = biological target: Gal(b1-4)GlcNAc(b1-2)[Gal(b1-4)GlcNAc(b1-6)]Man(a1-6)[GlcNAc(b1-4)][Gal(b1-4)GlcNAc(b1-2)Man(a1-3)]Man(b1-4)GlcNAc(b1-4)GlcNAc
# In short: as §1
# [20] = biological target: Gal(b1-4)GlcNAc(b1-3)Gal(b1-3)GlcNAc
# In short: as §1
# [21] = biological target: Gal(b1-4)GlcNAc(b1-3)Gal(b1-4)GlcNAc(b1-2)Man(a1-3)[Gal(b1-4)GlcNAc(b1-3)Gal(b1-4)GlcNAc(b1-2)Man(a1-6)]Man(b1-4)GlcNAc(b1-4)GlcNAc
# In short: as §1
# [22] = biological target: Gal(b1-4)GlcNAc(b1-3)Gal(b1-4)GlcNAc(b1-3)Gal(b1-4)GlcNAc(b1-3)Gal(b1-4)GlcNAc(b1-3)Gal(b1-4)GlcNAc(b1-2)[Gal(b1-4)GlcNAc(b1-3)Gal(b1-4)GlcNAc(b1-3)Gal(b1-4)GlcNAc(b1-3)Gal(b1-4)GlcNAc(b1-3)Gal(b1-4)GlcNAc(b1-6)]Man(a1-6)[Gal(b1-4)GlcNAc(b1-3)Gal(b1-4)GlcNAc(b1-3)Gal(b1-4)GlcNAc(b1-3)Gal(b1-4)GlcNAc(b1-3)Gal(b1-4)GlcNAc(b1-2)Man(a1-3)]Man(b1-4)GlcNAc(b1-4)[Fuc(a1-6)]GlcNAc
# In short: as §1
# [23] = biological target: Gal(b1-4)GlcNAc(b1-3)Gal(b1-4)GlcNAc(b1-3)GalNAc
# In short: as §1
# [24] = biological target: Gal(b1-4)GlcNAc(b1-3)Gal(b1-4)GlcNAc(b1-3)[Gal(b1-4)GlcNAc(b1-3)Gal(b1-4)GlcNAc(b1-6)]GalNAc
# In short: as §1
# [25] = biological target: Gal(b1-4)GlcNAc(b1-6)[Gal(b1-4)GlcNAc(b1-3)]GalNAc
# In short: as §1
# [26] = biological target: Gal(b1-4)GlcNAc6P
# In short: as §1
# [27] = biological target: Gal3S(b1-4)[Fuc(a1-3)]GlcNAc
# In short: as §1
# [28] = biological target: Gal3S6S(b1-4)GlcNAc
# In short: as §1
# [29] = biological target: GalNAc(b1-4)GlcNAc6S
# In short: as §1
# [30] = biological target: GalNAc4S6S(b1-4)GlcNAc
# In short: as §1
binder,measurement,setting,value
B1,glycan array binding signal (z-score),[1],-1.21
same,glycan array binding signal (z-score),[2],-0.038
same,glycan array binding signal (z-score),[3],0.017
same,glycan array binding signal (z-score),[4],1.21
same,glycan array binding signal (z-score),[5],-0.865
same,glycan array binding signal (z-score),[6],-0.676
same,glycan array binding signal (z-score),[7],-0.828
same,glycan array binding signal (z-score),[8],0.273
same,glycan array binding signal (z-score),[9],-1.21
same,glycan array binding signal (z-score),[10],-0.145
same,glycan array binding signal (z-score),[11],0.17
same,glycan array binding signal (z-score),[12],2.94
same,glycan array binding signal (z-score),[13],-0.318
same,glycan array binding signal (z-score),[14],-0.821
same,glycan array binding signal (z-score),[15],-0.2
same,glycan array binding signal (z-score),[16],-1.12
same,glycan array binding signal (z-score),[17],-0.614
same,glycan array binding signal (z-score),[18],0.256
same,glycan array binding signal (z-score),[19],0
same,glycan array binding signal (z-score),[20],-0.59
same,glycan array binding signal (z-score),[21],3.9
same,glycan array binding signal (z-score),[22],0.644
same,glycan array binding signal (z-score),[23],2.99
same,glycan array binding signal (z-score),[24],2.99
same,glycan array binding signal (z-score),[25],-0.2
same,glycan array binding signal (z-score),[26],-1.05
same,glycan array binding signal (z-score),[27],-0.319
same,glycan array binding signal (z-score),[28],0.094
same,glycan array binding signal (z-score),[29],-0.111
same,glycan array binding signal (z-score),[30],-0.058
